This passage reports outcome and AC50 results from PubChem BioAssay (EPA / NIEHS).

Structures are written as SMILES. Several values for one entry are separate records, joined by “and”; a condition that tells them apart may be missing. Identical values can stand only once. Records with an inconclusive call do not appear. Activity calls are given as the source filed them. Rule for the calls: active = hit-call score of the fitted dose curve at least 0.9, where 1 is the maximum; inconclusive = response in the unintended direction; inactive = score below 0.9.

Assay [1] concerns the target Bile acid receptor (Homo sapiens) (UniProt Q96RI1). Kind of assay: NVS_NR_hFXR_Antagonist: NovaScreen (NVS) Nuclear Receptor Binding Assay for human Farnesoid X Receptor Antagonism (FXR) (AID 2283350). A digest of the protocol:
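Cell-free TR-FRET ligand-binding read-out on human FXR (NR1H4) in antagonist mode, measured 1 h after dosing. Primary screen in duplicate at 25 uM, actives retested in concentration series; signal loss scored versus DMSO.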

For another assay, the target named is PGR (gene 5241) (UniProt P06401). The experiment in a line: NVS_NR_hPR: NovaScreen (NVS) Nuclear Receptor Binding Assay for human Progestron Receptor (PR) (AID 2283360).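 Note: active means loss of bound radioligand signal versus DMSO baseline.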 A digest of the protocol:
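Competitive displacement of a labelled radioligand from T47D-derived receptor protein is measured in a cell-free format. Initial testing uses 25 uM in duplicate, with positive and negative controls on every plate.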

In assay [2] the target is Retinoic acid receptor alpha (Homo sapiens) (UniProt P10276). The experiment in a line: NVS_NR_hRARa_Agonist: NovaScreen (NVS) Nuclear Receptor Binding Assay for human Retinoic Acid Alpha Receptor Agonism (RAR) (AID 2283361). A digest of the protocol: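 Cell-free TR-FRET binding read-out with extracted human RARα protein, read 2 h after compound addition. Gain of signal scored against DMSO baseline. Primary screen at a single 25 uM in duplicate; actives then retested in concentration series.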
Sequence of Retinoic acid receptor alpha (Homo sapiens) (P10276 whole entry, looked up): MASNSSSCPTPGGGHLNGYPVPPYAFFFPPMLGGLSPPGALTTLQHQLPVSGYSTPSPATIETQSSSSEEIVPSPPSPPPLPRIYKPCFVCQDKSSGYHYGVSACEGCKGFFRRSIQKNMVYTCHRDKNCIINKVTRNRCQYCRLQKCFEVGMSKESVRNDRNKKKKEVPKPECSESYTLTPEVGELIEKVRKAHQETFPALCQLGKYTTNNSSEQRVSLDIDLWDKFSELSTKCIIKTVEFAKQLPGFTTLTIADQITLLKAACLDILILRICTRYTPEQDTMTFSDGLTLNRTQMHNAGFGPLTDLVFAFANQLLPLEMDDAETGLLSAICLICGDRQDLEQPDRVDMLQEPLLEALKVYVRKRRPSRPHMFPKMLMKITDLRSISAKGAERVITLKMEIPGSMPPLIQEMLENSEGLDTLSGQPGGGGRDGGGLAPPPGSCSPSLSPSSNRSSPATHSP

The target of assay [3] is rat Mineralocorticoid Receptor (MR), Nr3c2 (gene 25672) (UniProt P22199). The experiment in a line: NVS_NR_rMR: NovaScreen (NVS) Nuclear Receptor Binding Assay for rat Mineralocorticoid Receptor (MR) (AID 2283355). A digest of the protocol: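 Cell-free radioligand binding to MR in adrenalectomized rat brain supernatant, scintillation counted 24 h after dosing. Loss of signal versus DMSO baseline marks displacement. Primary screen in duplicate at 25 uM; actives retested as concentration series.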

The target in assay [4] is Glucocorticoid receptor (Homo sapiens) (UniProt P04150). The experiment in a line: NVS_NR_hGR: NovaScreen (NVS) Nuclear Receptor Binding Assay for human Glucocorticoid Receptor (GR) (AID 2283363).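 Note: activity is loss of specific radioligand binding signal relative to DMSO.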 A digest of the protocol: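 Cell-free radioligand binding with extracted receptor protein, read by filter-based scintillation counting 16 hours after dosing. Loss of specific signal versus DMSO baseline was scored. Primary screen ran in duplicate at 25 uM; actives were followed up in concentration series.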
Sequence of Glucocorticoid receptor (Homo sapiens) (P04150 whole entry, looked up): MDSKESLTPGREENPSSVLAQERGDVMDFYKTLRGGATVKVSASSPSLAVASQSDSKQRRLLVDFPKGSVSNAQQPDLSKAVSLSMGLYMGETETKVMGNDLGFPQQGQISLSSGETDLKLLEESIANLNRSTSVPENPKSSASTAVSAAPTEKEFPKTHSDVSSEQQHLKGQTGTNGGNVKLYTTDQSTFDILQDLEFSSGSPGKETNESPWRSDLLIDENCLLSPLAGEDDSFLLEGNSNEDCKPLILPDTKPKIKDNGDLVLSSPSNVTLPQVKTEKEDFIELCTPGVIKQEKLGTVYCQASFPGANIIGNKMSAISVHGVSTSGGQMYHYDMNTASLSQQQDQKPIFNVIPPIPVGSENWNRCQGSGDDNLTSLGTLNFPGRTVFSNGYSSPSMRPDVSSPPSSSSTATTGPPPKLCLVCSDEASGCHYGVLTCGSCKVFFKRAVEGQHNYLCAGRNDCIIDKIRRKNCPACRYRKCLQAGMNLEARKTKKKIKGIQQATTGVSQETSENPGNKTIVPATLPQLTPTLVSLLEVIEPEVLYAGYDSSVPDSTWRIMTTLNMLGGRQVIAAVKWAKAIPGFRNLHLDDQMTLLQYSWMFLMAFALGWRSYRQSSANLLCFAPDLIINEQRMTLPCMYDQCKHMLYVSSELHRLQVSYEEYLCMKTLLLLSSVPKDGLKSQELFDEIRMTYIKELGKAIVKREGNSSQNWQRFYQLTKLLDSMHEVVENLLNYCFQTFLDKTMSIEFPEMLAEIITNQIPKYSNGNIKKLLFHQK

Assay [5] deals with rat Androgen Receptor (AR), Ar (gene 24208) (UniProt P15207). The experiment in a line: NVS_NR_rAR: NovaScreen (NVS) Nuclear Receptor Binding Assay for rat Androgen Receptor (AR) (AID 2283366). A digest of the protocol: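 Cell-free radioligand binding on extracts of prostate from testosterone-pretreated rats, read by filter-based scintillation counting 18 h after dosing. Loss of bound signal fitted positively versus DMSO; primary screen in duplicate at 25 uM, actives followed up in concentration series.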

Assay [6] has as its system guinea pig Dopamine Transporter (DAT), gene 100714898. Kind of assay: NVS_TR_gDAT: NovaScreen (NVS) Transporter Assay for guinea pig Dopamine Transporter (DAT) (AID 2283369).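 Note: active compounds lower bound radioligand signal relative to DMSO.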 The essentials: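 Guinea pig striatal membranes, cell-free radioligand binding with filter-based scintillation counting, read 2 h after dosing. Loss of signal versus DMSO baseline; single-concentration primary (25 uM) then concentration-response up to 50 uM.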

Assay [7] deals with human Dopamine Transporter (DAT), SLC6A3 (gene 6531) (UniProt Q01959). Kind of assay: NVS_TR_hDAT: NovaScreen (NVS) Transporter Assay for human Dopamine Transporter (DAT) (AID 2283374).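 Note: activity means loss of bound radioligand signal relative to DMSO.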 The essentials:
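Cell-free radioligand binding to extracted human DAT protein, read 1 h after dosing by filter-based scintillation counting. Loss of specific binding scored against DMSO baseline; primary screen in duplicate at 25 uM, actives then run in concentration series.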

Assay [8] has as its target Estrogen receptor (Homo sapiens) (UniProt P03372). Kind of assay: OT_ER_ERaERa_0480: Odyssey Thera (OT) 8-hour HEK293T Protein-Complementation Assay for Estrogen Receptor-alpha/-alpha Homodimer (AID 2283351).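 Note: rise in fluorescence from reassembled reporter fragments on ERα LBD homodimer in nucleus or whole cell.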 The essentials: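 The readout is complementation of fragments fused to the human ER alpha ligand-binding domain (aa 310-547), stably expressed in HEK293T cells. After 8 h of exposure, the increase in nuclear/cytoplasmic fluorescence was measured by laser scanning cytometry and fitted relative to DMSO.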

Assay [9] deals with T1, Estrogen receptor (Homo sapiens) + Estrogen receptor beta (Homo sapiens) (UniProt P03372+Q92731). The experiment in a line: OT_ER_ERaERb_0480: Odyssey Thera (OT) 8-hour HEK293T Protein-Complementation Assay for Estrogen Receptor-alpha/-beta Heterodimer (AID 2283352). The essentials: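 HEK293T protein-fragment complementation assay of ER-alpha/ER-beta LBD heterodimerisation, read 8 h after dosing. Mean nuclear/cytoplasmic fluorescence intensity measured by laser scanning cytometry; gain of signal fitted relative to DMSO.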

The target in assay [10] is T1, Estrogen receptor (Homo sapiens) + Estrogen receptor beta (Homo sapiens). Kind of assay: OT_ER_ERaERb_1440: Odyssey Thera (OT) 24-hour HEK293T Protein-Complementation Assay for Estrogen Receptor-alpha/-beta Homodimer (AID 2283356).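 Note: heteromer of ER alpha and ER beta binding domains; hits raise reporter fluorescence and both agonists and antagonists give an increase.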 The essentials: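 HEK293T stably expressing a PCA of ER alpha LBD (aa 310-547) and ER beta LBD (aa 263-489). After 24 h compound exposure, mean fluorescence intensity in nucleus (agonists) or nucleus and cytoplasm (antagonists) measured by laser scanning cytometry versus vehicle.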

The target of assay [11] is Estrogen receptor beta (Homo sapiens) (UniProt Q92731). The experiment in a line: OT_ER_ERbERb_0480: Odyssey Thera (OT) 8-hour HEK293T Protein-Complementation Assay for Estrogen Receptor-beta/-beta Homodimer (AID 2283357).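 Note: active means signal gain over DMSO baseline.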 The essentials: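 Readout: increase in mean fluorescence intensity (nucleus for agonists; nucleus plus cytoplasm for antagonists) relative to DMSO, from a reporter-fragment complementation of human ER-beta LBD homodimer in HEK293T cells dosed 8 hours.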
Sequence of Estrogen receptor beta (Homo sapiens) (Q92731 whole entry, looked up, the tested form may be a part): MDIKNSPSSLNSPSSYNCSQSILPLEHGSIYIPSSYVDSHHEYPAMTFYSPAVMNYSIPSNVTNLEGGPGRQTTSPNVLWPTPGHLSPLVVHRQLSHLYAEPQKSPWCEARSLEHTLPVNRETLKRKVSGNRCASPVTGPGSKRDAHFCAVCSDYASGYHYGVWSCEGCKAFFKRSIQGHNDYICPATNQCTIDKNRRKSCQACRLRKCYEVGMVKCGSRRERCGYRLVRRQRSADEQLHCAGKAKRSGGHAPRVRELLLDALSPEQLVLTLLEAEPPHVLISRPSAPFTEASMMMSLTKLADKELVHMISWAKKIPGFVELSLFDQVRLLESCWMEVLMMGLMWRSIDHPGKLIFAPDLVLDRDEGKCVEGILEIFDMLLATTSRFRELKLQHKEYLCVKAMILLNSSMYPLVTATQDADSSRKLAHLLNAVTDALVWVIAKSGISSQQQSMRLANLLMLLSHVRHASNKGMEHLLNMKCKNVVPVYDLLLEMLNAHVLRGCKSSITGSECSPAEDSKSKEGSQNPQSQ

The target of assay [12] is Retinoic acid receptor alpha (Homo sapiens) (UniProt P10276). Kind of assay: NVS_NR_hRAR_Antagonist: NovaScreen (NVS) Nuclear Receptor Binding Assay for human Retinoic Acid Alpha Receptor Antagonism (RAR) (AID 2283358). The essentials:
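Cell-free TR-FRET binding assay on extracted receptor protein, run in antagonist mode; signal read 2 hours after chemical dosing. Loss of signal was fitted relative to DMSO baseline. Screened at 25 uM in duplicate, actives followed up in concentration series.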

The target of assay [13] is human Peroxisome Proliferator-activated Receptor alpha (PPARa), PPARA (gene 5465) (UniProt Q07869). Kind of assay: NVS_NR_hPPARa: NovaScreen (NVS) Nuclear Receptor Binding Assay for human Peroxisome Proliferator-activated Receptor alpha (PPARa) (AID 2283359).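 Note: activity means loss of TR-FRET signal versus DMSO baseline.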 The essentials:
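Cell-free binding assay with extracted human protein, read by TR-FRET 1 h after chemical dosing. Loss of signal relative to DMSO baseline indicates binding. Primary screen used duplicate single concentration (25 uM); actives followed up in concentration series.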

The target in assay [14] is Nuclear receptor subfamily 1 group I member 2 (Homo sapiens) (UniProt O75469). The experiment in a line: NVS_NR_hPXR: NovaScreen (NVS) Nuclear Receptor Binding Assay for human Pregnane X Receptor (PXR) (AID 2283365).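 Note: a drop in FRET signal versus DMSO baseline means the compound binds.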 The essentials:
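Cell-free TR-FRET binding assay with extracted human PXR protein, read 2 h after dosing. Primary screen run in duplicate at 25 uM, actives followed in concentration series; loss of signal fitted against DMSO baseline.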

Assay [15] addresses Peroxisome proliferator-activated receptor gamma (Homo sapiens) (UniProt P37231). The experiment in a line: NVS_NR_hPPARg: NovaScreen (NVS) Nuclear Receptor Binding Assay for human Peroxisome Proliferator-activated Receptor gamma (PPARg) (AID 2283370). A digest of the protocol: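 Cell-free fluorescence polarization binding to human PPARg protein, read 2 h after dosing. Primary screen in duplicate at 25 uM, actives followed in concentration series; loss of signal relative to DMSO scored.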

Assay [16] concerns the target rat Serotonin Transporter (SERT), Slc6a4 (gene 25553) (UniProt P31652). The experiment in a line: NVS_TR_rSERT: NovaScreen (NVS) Transporter Assay for rat Serotonin Transporter (SERT) (AID 2283375). The essentials:
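Rat forebrain membranes; radioligand displacement at SERT read by filter-based scintillation counting, 1 h after dosing. Screened in duplicate at 25 uM, actives then run in concentration series; loss of signal versus DMSO baseline.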

Sequence of Peroxisome proliferator-activated receptor gamma (Homo sapiens) (P37231 whole entry, looked up): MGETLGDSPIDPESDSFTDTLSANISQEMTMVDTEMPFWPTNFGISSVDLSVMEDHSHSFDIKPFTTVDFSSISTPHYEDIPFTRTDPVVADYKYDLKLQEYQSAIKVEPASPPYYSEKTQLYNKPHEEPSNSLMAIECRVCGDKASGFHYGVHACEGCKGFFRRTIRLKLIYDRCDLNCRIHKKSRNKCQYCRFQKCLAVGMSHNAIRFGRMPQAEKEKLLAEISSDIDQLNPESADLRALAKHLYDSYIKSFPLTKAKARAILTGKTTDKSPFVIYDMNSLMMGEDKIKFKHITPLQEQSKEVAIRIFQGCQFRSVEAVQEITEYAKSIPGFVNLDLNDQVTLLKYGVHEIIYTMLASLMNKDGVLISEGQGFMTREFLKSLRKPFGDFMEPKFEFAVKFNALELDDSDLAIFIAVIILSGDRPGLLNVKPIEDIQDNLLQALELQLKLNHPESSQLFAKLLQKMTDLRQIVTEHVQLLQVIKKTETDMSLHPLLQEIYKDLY
Sequence of human Peroxisome Proliferator-activated Receptor alpha (PPARa), PPARA (gene 5465) (Q07869 whole entry, looked up): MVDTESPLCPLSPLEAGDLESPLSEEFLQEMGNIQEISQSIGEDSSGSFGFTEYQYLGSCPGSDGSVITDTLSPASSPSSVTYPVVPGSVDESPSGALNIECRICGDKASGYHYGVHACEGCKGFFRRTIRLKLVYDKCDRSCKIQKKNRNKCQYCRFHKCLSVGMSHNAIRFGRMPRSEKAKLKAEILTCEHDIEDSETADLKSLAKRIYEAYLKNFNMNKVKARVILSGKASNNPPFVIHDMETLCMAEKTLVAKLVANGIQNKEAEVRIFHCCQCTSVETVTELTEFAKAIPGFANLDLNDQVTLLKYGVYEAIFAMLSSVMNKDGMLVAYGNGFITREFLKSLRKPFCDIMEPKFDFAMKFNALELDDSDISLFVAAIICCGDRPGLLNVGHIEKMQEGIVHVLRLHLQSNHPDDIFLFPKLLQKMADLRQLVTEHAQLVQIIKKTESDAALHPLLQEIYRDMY
Sequence of PGR (gene 5241) (P06401 whole entry, looked up): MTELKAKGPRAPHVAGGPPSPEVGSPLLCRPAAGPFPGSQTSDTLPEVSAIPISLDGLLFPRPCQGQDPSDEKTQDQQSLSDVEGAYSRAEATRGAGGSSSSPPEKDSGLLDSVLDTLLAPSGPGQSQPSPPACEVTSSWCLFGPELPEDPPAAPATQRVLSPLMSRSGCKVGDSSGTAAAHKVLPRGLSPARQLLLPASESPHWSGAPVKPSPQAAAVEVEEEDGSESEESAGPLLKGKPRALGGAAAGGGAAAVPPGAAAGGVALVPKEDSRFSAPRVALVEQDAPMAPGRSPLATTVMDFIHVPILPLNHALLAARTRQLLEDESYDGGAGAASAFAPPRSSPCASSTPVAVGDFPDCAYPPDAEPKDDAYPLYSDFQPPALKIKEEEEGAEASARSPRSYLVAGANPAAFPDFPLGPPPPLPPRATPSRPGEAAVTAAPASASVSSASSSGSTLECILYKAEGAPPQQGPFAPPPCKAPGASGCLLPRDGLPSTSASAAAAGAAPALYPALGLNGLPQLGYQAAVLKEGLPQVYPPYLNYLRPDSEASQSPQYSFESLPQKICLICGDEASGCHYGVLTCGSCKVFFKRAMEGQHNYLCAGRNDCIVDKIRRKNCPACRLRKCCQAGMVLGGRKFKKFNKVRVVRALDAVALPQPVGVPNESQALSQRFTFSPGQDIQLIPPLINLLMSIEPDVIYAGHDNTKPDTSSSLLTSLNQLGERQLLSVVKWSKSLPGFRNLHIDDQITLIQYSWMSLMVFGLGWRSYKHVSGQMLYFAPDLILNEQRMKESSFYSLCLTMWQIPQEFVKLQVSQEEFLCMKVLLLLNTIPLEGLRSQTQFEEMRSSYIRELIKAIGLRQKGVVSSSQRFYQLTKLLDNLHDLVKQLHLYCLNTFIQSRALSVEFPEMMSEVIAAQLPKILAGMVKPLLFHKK
Sequence of human Dopamine Transporter (DAT), SLC6A3 (gene 6531) (Q01959 whole entry, looked up): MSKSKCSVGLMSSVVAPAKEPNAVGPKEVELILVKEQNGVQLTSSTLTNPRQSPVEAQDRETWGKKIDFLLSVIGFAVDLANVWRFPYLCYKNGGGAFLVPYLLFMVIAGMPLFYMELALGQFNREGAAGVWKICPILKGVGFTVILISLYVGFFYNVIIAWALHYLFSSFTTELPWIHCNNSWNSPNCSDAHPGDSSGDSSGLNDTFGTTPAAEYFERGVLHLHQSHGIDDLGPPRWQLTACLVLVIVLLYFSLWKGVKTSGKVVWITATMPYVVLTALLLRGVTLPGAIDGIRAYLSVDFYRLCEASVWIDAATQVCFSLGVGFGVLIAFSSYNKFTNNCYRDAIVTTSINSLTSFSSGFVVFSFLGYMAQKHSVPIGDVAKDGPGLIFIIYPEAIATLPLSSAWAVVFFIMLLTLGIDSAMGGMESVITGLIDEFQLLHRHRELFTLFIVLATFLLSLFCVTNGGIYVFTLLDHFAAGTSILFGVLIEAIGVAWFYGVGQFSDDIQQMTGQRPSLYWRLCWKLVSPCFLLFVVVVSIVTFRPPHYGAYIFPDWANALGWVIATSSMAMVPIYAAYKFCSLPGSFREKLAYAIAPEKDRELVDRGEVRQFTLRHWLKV
Sequence of Nuclear receptor subfamily 1 group I member 2 (Homo sapiens) (O75469 whole entry, looked up): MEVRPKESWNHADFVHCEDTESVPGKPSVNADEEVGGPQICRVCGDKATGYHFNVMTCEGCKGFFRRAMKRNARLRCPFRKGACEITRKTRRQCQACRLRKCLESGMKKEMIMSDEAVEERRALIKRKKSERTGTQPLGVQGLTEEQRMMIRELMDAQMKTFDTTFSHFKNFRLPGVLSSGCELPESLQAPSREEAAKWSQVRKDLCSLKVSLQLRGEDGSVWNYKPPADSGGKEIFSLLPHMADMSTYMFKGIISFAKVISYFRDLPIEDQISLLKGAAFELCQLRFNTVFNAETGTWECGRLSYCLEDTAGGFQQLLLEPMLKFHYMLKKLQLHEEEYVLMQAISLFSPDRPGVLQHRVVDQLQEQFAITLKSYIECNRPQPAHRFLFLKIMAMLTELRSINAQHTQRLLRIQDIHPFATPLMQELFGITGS

In the case of `O=C(O)C1(c2ccc3c(c2)OC[C@H](Cc2ccc(-c4ccccc4)cc2)[C@H]3O)CCCC1`, the result (in [1]; with PGR (gene 5241); in assay [2]) was inactive.

The term AC50 denotes the concentration at which the activity in the assay is half-maximal. On to `Cc1cc(C(C)(C)c2ccc(O)c(C)c2)ccc1O`, for which the call in assay [3] and in assay [5] was inactive. In addition, the concentration at half-maximal activity (AC50) is 23.3 µM (active) in the assay with PGR (gene 5241), 1.82 µM (active) in assay [4], 6.35 µM (active) in [6] and 1.62 µM (active) in assay [7].

For the compound `CCC[CH2][Sn]([Cl])([Cl])[CH2]CCC`, the compound was classed as inactive in assay [8], in [9], in assay [10], in assay [11], in assay [12] and in [15]. The half-maximal activity concentration (AC50) in assay [13] is 12 µM (active); in assay [2], 38 µM (active); in assay [4], 3.88 µM (active); in assay [14] it was 5.56 µM (active).

On to `Oc1cc(Cl)c(Cl)cc1Cl`, for which the AC50 in assay [11] is 43.8 µM (active). For the same compound, the outcome in assay [13] and in assay [15] was inactive.

In the case of `CCOP(=S)(OCC)O/N=C(\C#N)c1ccccc1`, the AC50 in assay [11] is 26.9 µM (active). In addition, the compound was classed as inactive in [14].

Consider `CCOC(=O)C(SP(=S)(OC)OC)c1ccccc1` (stereo unspecified), for which the outcome in the assay with PGR (gene 5241) was inactive.

On to `O=[N+]([O-])c1ccc(Nc2ccccc2)cc1`, for which the concentration at half-maximal activity (AC50) with PGR (gene 5241) is 37.6 µM (active); in assay [6] it was 4.24 µM (active); in [7], 5.62 µM (active).

With `Cc1ccccc1OP(=O)(Oc1ccccc1)Oc1ccccc1`, the result in the assay with PGR (gene 5241) was inactive. Also, the AC50 in [6] was 13.9 µM (active); in assay [7] it was 2.25 µM (active).

As to `Cc1ccc(OP(=O)(Oc2ccc(C)cc2C)Oc2ccc(C)cc2C)c(C)c1`, the AC50 in assay [7] is 17.4 µM (active).

As for `O=C(CBr)c1ccc(O)cc1`, the outcome in assay [11] and in [14] was inactive.

Take `CCCCCCCCCCCCOS(=O)(=O)O`: the AC50 in [13] was 15.8 µM (active) and 8.71 µM (active); in assay [4] it was 11.6 µM (active) and 12.7 µM (active); in assay [14] it was 38.1 µM (active) and 17.4 µM (active).

As to `Oc1ccc(Cc2ccc(O)cc2)cc1`, the values for the AC50 in assay [6] and in assay [7] were 10.1 µM (active) and 9.05 µM (active), respectively.

Turning to `Cc1cc(Cl)ccc1O`, the AC50 in assay [11] is 66.5 µM (active). In assay [13], the compound was called inactive.

On to `COCCl`, for which the compound was classed as inactive in assay [11]. Moreover, the half-maximal activity concentration (AC50) in [15] is 4.2 µM (active).

For `Nc1nc(N)nc(Cl)n1`, the result in assay [16] was inactive.

In the case of `O=c1[nH]c(=O)n(Cl)c(=O)n1Cl`, the call in [14] was inactive.

`Nc1c(Oc2ccccc2)cc(O)c2c1C(=O)c1ccccc1C2=O`: in assay [5], the result was inactive.
